Compound activity: PubChem, National Center for Advancing Translational Sciences (NCATS)
VACV Venus inh – qHTS for Stage-Specific Inhibitors of Vaccinia Orthopoxvirus: Venus Reporter Primary qHTS. AID 720580, 2013. 0.46% of 330,000 active. Potency, µM (series often up to 36.5 µM), for inactives: top-dose activity change, negative = inhibition, most hits filed as inhibitors. Vaccinia virus Venus reporter expression, fluorescence; calls by dose curve; tested in A549 cells; also: % is scaled to controls: 0 for no effect and ±100 for the full control effect; nearly all actives have a fitted effect of over 30% in size
Vaccinia mCherry – qHTS for Stage-Specific Inhibitors of Vaccinia Orthopoxvirus: mCherry Reporter Primary qHTS; Vaccinia virus mCherry reporter infection, fluorescence; Potency, µM (highest dose often 36.5 µM), inactives show at the highest dose activity change, negative = inhibition, most hits filed as inhibitors; 0.63% of 310,000 active; AID 720579, 2013; calls by dose curve; tested in A549 cells; also: % is scaled to controls: 0 for no effect and ±100 for the full control effect; nearly all actives have a fitted effect of over 35% in size
HCV inh – qHTS Assay for Inhibitors of Hepatitis C Virus (HCV) | Huh7.5.1 HCVcc-Cre infection, luciferase reporter, 44 h | Potency, µM (series often up to 41.8 µM), for inactives: at the highest dose activity change, negative = inhibition, actives largely listed as inhibitors | 3.4% of 340,000 active | AID 651820, 2012; also: % is scaled to controls: 0 for no effect and ±100 for the full control effect
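A cell-based infection assay in which seeded cells (1,000 per well) receive test compound after 4 h, are inoculated with HCVcc-Cre at approximately 0.5 moi, and are incubated 44 h before luminescence detection.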
NS1 function inh – qHTS Assay for Inhibitors of Influenza NS1 Protein Function | AID 2326, 2010 | 0.4% of 270,000 active | Potency, µM (series often up to 46.1 µM), for inactives: at the highest dose activity, positive = more growth; calls by dose curve; also: actives are rising curves; nearly all actives have a fitted effect of over 50% in size
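OD600 was taken as the measure of yeast growth restored by compound in an NS1-expressing S. cerevisiae strain. Cells had been washed out of glucose medium and diluted 1:100 into galactose -URA medium, pH 6.0.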
Pf growth 48h – Primary qHTS for delayed death inhibitors of the malarial parasite plastid, 48 hour incubation; P. falciparum luciferase growth in erythrocytes, 48 h; Potency, µM (highest dose often 28.7 µM), inactives show top-dose activity change, negative = inhibition, usual class: inhibitors; 5.9% of 310,000 active; AID 504832, 2011; also: % is scaled to controls: 0 for no effect and ±100 for the full control effect
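Luminescence readout; reporter = integrated firefly luciferase in P. falciparum. RBC culture at 2% hematocrit, 0.1% parasitemia final, 37 C/5% CO2; decreased signal taken as growth inhibition.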
Pf growth 96h – Primary qHTS for delayed death inhibitors of the malarial parasite plastid, 96 hour incubation; P. falciparum luciferase reporter growth, 96 h; 6.9% of 320,000 active; Potency, µM (series often up to 28.7 µM), for the others: at the highest dose activity change, negative = inhibition, most hits filed as inhibitors; also: % is scaled to controls: 0 for no effect and ±100 for the full control effect
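Plates of compound plus infected erythrocytes (2% hematocrit, 0.05% parasitemia final) incubate 96 hours, 37 C, 5% CO2. Detection reagent added; reduced luminescence from the parasites' luciferase reporter flags inhibition.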
* marks the source's active call; other numbers are inactive results; i = inactive; ? = inconclusive; / = not tested or not shown; ! = not active in a repeat; [ ] = remark or other dose. Most compounds without a hit are left out; they make up all but 11% or so of the library. Unless noted, calls follow the shape of the dose curve; as a rule, active = well fitted inhibition curve with a large enough effect; inconclusive = small, poorly fitted or top-dose-only effect, or another doubt; inactive = no such curve, though single readings can be large or run the other way. Potency is read from the fitted curve at half-maximal effect.

SMILES	VACV Venus inh	Vaccinia mCherry	HCV inh	NS1 function inh	Pf growth 48h	Pf growth 96h
Cc1ccc(CCN2C(=O)CCC2(C)C(=O)NC2CCCC2)cc1 (stereo not drawn)	-16.0%	3.4%	4.9%[8.37 µM]	-21.1%	18.4%	-9.3%
O=C(c1cc(-c2ccccc2Cl)on1)N1CCN(C(=O)c2ccco2)CC1	-17.9%	-2.1%	16.2%	-17.0%	18.1%	-17.1%
CSc1ccccc1OCc1cc(C(=O)N2CCN(C3CCCC3)C(=O)C2)no1	-18.3%	-26.5%	-20.9%	-20.1%	?	?
CC(=NNC(=S)N1CCCCC1)c1ccccn1	10µM*	4.47µM*	/	/	/	/
Cn1c(C(=O)N2CCN(c3ccc(F)cc3)CC2)cc2ccccc21	/	/	-29.1%	-0.2%	?	?
Cc1oc(-c2ccccc2Cl)nc1CN1CCCCC1CO (stereo not drawn)	/	/	-5.7%	-3.8%	-12.7%	?
CCOc1ccc(NC(=O)CN2C(=O)NC3(CCCC3)C2=O)cc1S(=O)(=O)N1CCCCC1	/	/	?	/	-21.3%	-8.4%
CC(C)[C@@H]1CC[C@@H](C)C[C@H]1OC(=O)C[n+]1cc(-c2ccc(Cl)cc2)n2c1CCCCC2	-24.2%	i	-15.0%	-7.6%	?	?
O=C(NNc1c2ccccc2nc2ccccc12)c1ccc(O)cc1	/	/	10µM*	-10.9%	?	-101.5%
O=S(=O)(c1ccccc1)N1CCN(CCOc2ccc(F)cc2)CC1	-11.7%	-12.6%	/	/	/	/
COCCN(CCOC)C(=S)Nc1ccccc1	-16.7%	-12.0%	1.78µM*	/	0.0%	38.2%
CC(=O)Nc1nnc2n1CCS2	-3.7%	-4.4%	/	/	/	/
CCN(c1ccccc1)S(=O)(=O)c1ccc(OC)c(NC(=O)Cc2ccc(F)cc2)c1	/	/	?	/	?	10.4µM*
CCN1CCN(c2ccc(N)cc2)CC1	15.5%	-9.1%	14.3%	/	32.4%	89.6%
O=C(Nc1ccc(N2CCOCC2)c(C(=O)O)c1)c1ccc(Br)cc1	-1.6%	0.5%	/	/	/	/
CCOC(=O)c1cc2c(=O)n3ccccc3nc2n(CCCOC)c1=NC(=O)c1ccncc1	-12.4%	-8.1%	-22.6%	6.0%	-18.8%	?
O=C(NCCc1ccc(Cl)cc1)C1CCN(S(=O)(=O)c2ccc(Br)s2)CC1	-22.0%	-28.3%	10µM*	/	?	?
Cc1cnc(C(=O)NCCc2ccc(S(=O)(=O)NC(=O)NC3CCCCC3)cc2)cn1	-7.7%	-9.0%	0.4%[8.37 µM]	9.1%	-16.8%	6.75µM*!
Cc1sc(NC(=O)CN2CCCC2)nc1-c1ccc2c(c1)CCN2C(=O)c1cccc(F)c1	-24.4%	?	?	22.8%	?	2.6%
CCN(CC)c1nc2ccccc2nc1C(C#N)C(=O)NCCCOC (stereo not drawn)	-19.7%	/	7.08µM*	-34.8%	?	/
CCCn1c(CNc2ccc(Br)cc2)nc2ccccc21	?	11.2µM*	?	-112.6%	/	48.7%
COc1ccc(/C(N)=N/OC(=O)c2ccc3c(c2)OCO3)cc1OC	-22.9%	-11.6%	8.91µM*	-6.4%	?	?
CC(=O)c1cc(C(=O)N2CCc3c([nH]c4ccccc34)C2CC(C)C)[nH]n1 (stereo not drawn)	4.2%	-22.6%	4.3%	-3.7%	?	9.28µM*
CC(C)C[C@H]1CNC(=S)N1C[C@H]1CCCN1C[C@H](Cc1ccccc1)N1C[C@H](Cc2ccc(O)cc2)N(CC2CCCCCC2)C1=S	?	-24.3%	/	/	/	/
COC(=O)c1ccc(OC)c(CSc2nnc(-c3ccc(C)cc3)o2)c1	-1.1%	-24.7%	-5.2%	2.1%	/	/
SMILES	VACV Venus inh	Vaccinia mCherry	HCV inh	NS1 function inh	Pf growth 48h	Pf growth 96h
CCCCCc1nc2c(c(=O)c3ccccc3n2C)c(=O)n1C1CCCCCC1	-12.5%	-5.6%	?	0.4%	?	11.7µM*
CN(C)S(=O)(=O)c1ccc(NC(=O)/C=C/c2ccccc2Cl)cc1	-29.2%	?	8.91µM*	10.9%	?	?
CN1CCN(C2=C(NS(=O)(=O)c3ccccc3)C(=O)c3ccccc3C2=O)CC1	/	/	-15.6%	6.2%	4.15µM*	?
O=C(NNC(=O)c1sccc1-n1cccc1)c1ccc(Cl)cc1	-27.4%	/	-24.1%	-0.4%	?	0.329µM*
C/C(N)=C(/C#N)C(=O)CSc1nnc(Nc2c(C)cccc2C)s1	2.7%	-24.4%	-0.7%	?	?	11.7µM*
CN1CC(=O)N(C)c2ncn(Cc3ccccc3)c2C1=O	-22.9%	/	0.4%	1.9%	26.1%	8.28µM*
Cc1nc2ncccn2c1-c1csc(Nc2ccc(N(C)C)cc2)n1	?	?	-22.0%	15.7%	?	?
CC(CNC(=O)Cn1c(-c2cccs2)cc2cc(Cl)ccc21)c1ccccc1 (stereo not drawn)	-25.3%	-28.8%	/	/	/	/
CCOc1ccc(S(=O)(=O)NCCC(=O)NCC(c2cccs2)N(C)C)cc1 (stereo not drawn)	-13.7%	-23.9%	-16.2%	/	-5.5%	?
Cc1ccc(-c2nnc(SCC(=O)N/N=C/c3c(C)nn(-c4ccccc4)c3C)n2-c2ccccc2)cc1	-6.5%	-3.5%	11.2µM*	19.2%	6.0%	3.8%
O=c1c2cc3c(cc2[nH]c(=S)n1C1CCN(Cc2ccccc2)CC1)OCO3	-1.2%	i	12.6µM*	/	27.1%	?
NC(=O)c1cc(S(=O)(=O)NCc2ccccc2)cs1	-8.6%	i	-3.1%	-9.5%	16.3%	53.1%
N#Cc1ccc(-c2ccc(OCC(O)CN3CCOCC3)cc2)cc1 (stereo not drawn)	/	/	-28.6%	1.7%	-5.2%	12.5%
CCN(Cc1cccc(S(=O)(=O)O)c1)c1ccc(C(=C2C=CC(=[N+](CC)Cc3cccc(S(=O)(=O)O)c3)C=C2)c2ccc(O)cc2S(=O)(=O)O)cc1	-19.8%	10µM*	/	/	/	/
CN(C)C(=O)Nc1cccc(OC(=O)N(C)C)c1	-10.7%	-5.5%	0.0%	-7.7%	-9.7%	/
Cc1cc(NC(=O)C(C)Oc2ccc(Cl)cc2Cl)n(-c2ccccc2)n1 (stereo not drawn)	/	/	?	-61.6%	/	5.86µM*
CCOC(=O)C1=C(C)N=c2s/c(=C\c3ccc(OCC(=O)O)cc3)c(=O)n2C1c1ccccc1 (stereo not drawn)	5.2%	-14.3%	0.9%	17.2%	7.38µM*	10.4µM*
CC(C)C[C@@H](CSc1ccccc1)N1CCN(CC(C)C)CCC1=O	-8.5%	-7.0%	-4.2%	-16.7%	?	?
CC(OC(=O)Cn1cnc2c1c(=O)n(C)c(=O)n2C)C(=O)NCc1ccccc1 (stereo not drawn)	5.0%	0.8%	-19.3%[8.37 µM]	/	17.1%	-1.9%
CC1(C(=O)Nc2ccc3c(c2)OCO3)CCN1C(=O)c1ccco1 (stereo not drawn)	2.2%	i	/	/	/	/
CC(NC(=O)c1ccc([N+](=O)[O-])o1)C1CC2CCC1C2 (stereo not drawn)	-21.5%	?	11.2µM*	/	/	/
